# From PubChem BioAssay
# Dicer processing – inhibitors of Dicer pre-microRNA processing, primary screen, biochemical, cat-ELCCA, chemiluminescence; actives 6% (n = 47,000); cat-ELCCA pre-miR-21 Dicer processing; active compounds read high; z-score at 25 µM; AID 1347074, 2019; Endoribonuclease Dicer (Homo sapiens), Q9UPY3; in the data active means z-score above about 3, passing the limit was not always enough;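 further: plate controls were vehicle for no effect and no enzyme for full effect; higher signal means more uncleaved substrate so more Dicer inhibition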
# Starred values were filed as active, the others as inactive. This excerpt belongs to a sample that is enriched for hits.
SMILES,Dicer processing
CCOc1cccc(C2c3c(oc4ccccc4c3=O)C(=O)N2c2ccc(C)cn2)c1 (stereo not drawn),-0.32
CS(=O)(=O)Nc1ccc(S(=O)(=O)Nc2ncccn2)cc1,-4.6
O=C(c1ccc(F)cc1)C(C(=O)N1CCN(C/C=C/c2ccccc2)CC1)n1ccccc1=O (stereo not drawn),-0.72
O=C(Oc1ccc(Cl)cc1)c1cccs1,0.32
CN=C(Nc1ccccc1OC)SC,0.67
CC(NC(=O)NC(C)(C)C)c1ccccc1 (stereo not drawn),0.43
O=C(Nc1c(Cl)cccc1Cl)Oc1ccc(F)cc1Cl,-1.1
CCOC(=O)N/N=C/c1ccc(N(C)C)cc1Cl,0.93
CC(C)OC(=O)c1cc2nc(-c3ccccc3)cc(C(F)(F)F)n2n1,-0.06
CC(C)c1ccc(NC(=S)NN(C)C)cc1,2.9
C=CCOc1ccc(/C(O)=C2/C(=O)C(=O)N(CCOC)C23C(=O)N(CC)c2ccccc23)cc1 (stereo not drawn),-0.44
CCOC(=O)/C(=N\Nc1cccc(C)c1)c1csc(N)n1,4*
C#CCC1(c2ccccc2)C(=O)c2ccccc2C1=O,0.75
Cc1ccc(-c2nc3ccc(N)cc3[nH]2)cc1,3.1*
COc1ccc(-c2c(C(F)(F)F)oc3c(CN(C)C)c(O)ccc3c2=O)cc1OC,-0.28
Cc1ccccc1-n1c(N)cc(=O)n(Cc2ccccc2)c1=O,-0.93
CCOC(=O)c1cc(C)ccc1NC(=O)c1cc(C)ccc1[N+](=O)[O-],-1.3
CCCn1c2ccccc2c2nnc(SCC(=O)Nc3nnc(C)s3)nc21,-0.12
CCC1(c2ccccc2)C(N)=Nc2ccccc21 (stereo not drawn),0.8
COC(=O)c1ccc(S(=O)(=O)N2CCC(O)(c3ccc(Cl)cc3)CC2)n1C,0.79
Clc1ccc(Nc2nc(SCc3ccccc3)nc3nc(N4CCOCC4)ncc23)cc1,0.33
CSc1nnc(-c2ccc(Br)cc2)o1,1.5
CC(C)(C)c1ccc(-c2noc(CSc3n[nH]c(=O)n3-c3cccnc3)n2)cc1,1.7
CC(C)(C)NC(=S)NNC(=O)c1ccc(-c2ccc(Cl)cc2)s1,-0.16
COc1cc(OC)c(C(F)(F)F)cc1NC(=O)c1c(OC)cccc1OC,-1.1
SMILES,Dicer processing
O=S(=O)(Nc1ccc(O)c(-c2c(O)ccc3ccccc23)c1)c1ccc(Cl)cc1,8.5*
CNc1nc(SCC(=O)c2ccccc2)nc2sc3c(c12)CCCC3,0.48
CCOC(=O)CSc1nc(SCC(=O)OCC)c2c3c([nH]c2n1)CCCC3,2.7
O=C(Nc1ccccc1)N1CCSCC1,1.6
O=C(CSc1cc(-c2ccccc2)nc2ncnn12)c1ccc(Br)cc1,-0.04
CC1=C(C(=O)OCC2CCCO2)C(c2ccc(N(C)C)cc2)C2=C(CCCC2=O)N1 (stereo not drawn),1.2
CSc1cc(-c2ccccn2)nc(C(C)(C)C)c1,2.3
Cc1cc(C)c(C(=O)O)c(CC(C)(C)C(=O)O)c1,-2.3
O=C(O)/C=C\C(=O)NCCc1ccc(Cl)cc1,7.2
C/C(=N\NC(=S)Nc1ccc(C(C)C)cc1)c1ccco1,3*
COc1ccc(C2N=C(N)Nc3nc4ccccc4n32)cc1OC (stereo not drawn),2.5
O=C(NCc1ccco1)C1CC(c2ccc(Cl)cc2)=NO1 (stereo not drawn),1.6
CC(=O)Nc1ccc2nc(-c3ccc(-c4nc5ccc(NC(C)=O)cc5[nH]4)cc3)[nH]c2c1,-1
COc1ccccc1N1CCN(C(=O)C2CCCCC2)CC1,-0.28
CC(=O)c1c(O)ccc2c(C)cc(=O)oc12,-0.17
Nc1ccc(-c2nc3c(Cl)cccc3[nH]2)cc1,1.7
Cc1ccccc1CN1C(=O)C(O)(CC(=O)c2cccs2)c2cc(Cl)ccc21 (stereo not drawn),5.3*
O=C(c1nn2c(c1Cl)NC(c1ccc(Cl)cc1)CC2C(F)(F)F)N1CCSCC1 (stereo not drawn),0.58
O=C1SC(Nc2cccc(F)c2)C(=O)N1c1ccccc1 (stereo not drawn),7.3*
COCCCn1c(-c2csc(C)n2)n[nH]c1=S,-0.52
CC(=O)Nc1cc2cc(NS(=O)(=O)c3ccc(Cl)cc3)ccc2oc1=O,-0.32
Cc1ccc2oc(NC(=O)N3CCOCC3)cc(=O)c2c1,-0.18
O=C(O)/C=C\C(=O)NCc1csc2ccccc12,5.3*
CCOc1ccccc1C1Nc2ccccc2NC2=C1C(=O)CC(c1ccccc1)C2 (stereo not drawn),0.83
O=C1NC(c2ccc(OCc3ccccc3)cc2)Nc2sc3c(c21)CCCC3 (stereo not drawn),3.6*
SMILES,Dicer processing
CSc1nc2cc(C)nn2c(-c2ccc(C(C)(C)C)cc2)c1C#N,2.6
Cc1ccc(CSc2nc(C)cc(=O)[nH]2)cc1,-1.6
Cc1ccc(C)c(NC(=O)/C=C/C(=O)O)c1,2.8
CN(C)c1ccc(C2Nc3ccccc3NC3=C2C(=O)CC(c2ccccc2)C3)cc1 (stereo not drawn),5.1
O=C(O)CC(CC(=O)O)c1ccc(Cl)cc1,1.3
CC1=C(C(=O)OCCc2ccccc2)C(c2ccc(Br)cc2)C2=C(CCCC2=O)N1 (stereo not drawn),2.2
COc1cccc(C(c2c[nH]c3ccccc23)c2c[nH]c3ccccc23)c1,0.33
CCOCCOC(=O)C1=C(C)NC2=C(C(=O)CC(C)(C)C2)C1c1ccc(OC)c(Br)c1 (stereo not drawn),-0.53
CC(C)(O)C#Cc1ccc(/C=N/Nc2ccc(I)cc2)cc1,-0.48
Cc1ccc(-c2nc3cc(N)ccc3o2)cc1,4.7*
Cn1c(N/N=C/c2ccc3ccccc3n2)nc2c1c(=O)n(Cc1ccccc1Cl)c(=O)n2C,0.33
Cn1cccc1CNCc1cccnc1,1.6
O=c1cc(-c2ccccc2)[nH]c2ccccc12,4*
CSCCC(NC(=O)c1ccc(C(F)(F)F)cc1)C(=O)NNS(=O)(=O)c1ccccc1Cl (stereo not drawn),0.38
CN(C)CCN(Cc1ccccc1)C(=O)C(C(=O)c1ccc(F)cc1)n1ccccc1=O (stereo not drawn),11
O=C(Nc1c(C(=O)c2ccccc2)oc2ccccc12)c1ccco1,-0.08
Fc1ccc(NCn2nnc3cc(Cl)ccc32)cc1,1
O=c1c(C(F)(F)F)cccn1Cc1ccc(Cl)cc1,-0.67
S=C(NCCc1ccccc1)N/N=C/c1c(-c2ccc(Cl)cc2)[nH]c2ccccc12,3.7*
CCN(CC)CCn1c(NCc2ccccc2O)nc2ccccc21,6.1*
O=C(O)CCCCCNc1ncnc2ccccc12,2.7
Oc1ccc(Cl)cc1C1=NN2C(C1)c1ccccc1OC2c1ccncc1 (stereo not drawn),-0.87
O=[N+]([O-])c1c(N2CCCC2)ccc2nsnc12,-0.7
O=c1[nH]c2ccc(S(=O)(=O)NC3CCCCC3)cc2[nH]1,4.7*
CCc1ccc(NS(C)(=O)=O)cc1,1.2
SMILES,Dicer processing
Cn1cc(Br)c(-c2cccc(N3C(=O)CC(C)(C)CC3=O)c2)n1,-0.35
CC(=O)C1=NN(c2cccc(Cl)c2)C2C(=O)N(c3ccccc3)C(=O)C12 (stereo not drawn),0.57
O=c1nc(/C=C/c2ccc(O)c(O)c2)oc2ccccc12,4*
O=c1oc2ccc(NS(=O)(=O)c3ccc(F)cc3)cc2s1,4.9*
COc1ccc2c(c1)CCCN2Cc1c[nH]c2ccccc12,-1.9
Cn1c(=O)c2c(nc(Cl)n2Cc2ccccc2F)n(C)c1=O,-0.25
